Results filed as inconclusive are left out. Activity calls are given as the source filed them. Unless noted, the call rests on the fitted dose curve; in most records, active means well fitted curve in the direction sought with a large enough effect in the repeat runs; inconclusive means weak or mixed curves; inactive means no such curve, though single readings can be large; an effect the other way counts as inactive or inconclusive.
Legend:
[1] = qHTS assay to identify small molecule agonists of the sonic hedgehog signaling (Shh) pathway (AID 1259368; calls by dose curve;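 further: NIH/3T3-derived 3T3Gli1-Luc cells carrying a stable Gli1-driven firefly luciferase reporter; series mostly up to about 92 µM; nearly all actives have a fitted effect of over 15% in size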)
Procedure, shortened: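 Steps: seed 3T3 Gli1-Luc cells, incubate 4 hr at 37 C, pin-transfer compounds in DMSO alongside a positive control, incubate 24 hr, add luciferase detection reagent, wait 30 min at room temperature, read luminescence.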

[2] = qHTS assay to identify small molecule antagonists of the sonic hedgehog signaling (Shh) pathway (AID 1259369; calls by dose curve; further: nearly all actives have a fitted effect of over 45% in size)
Procedure, shortened: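 Inhibition of Shh signalling is measured as reduced Gli1-response-element firefly luciferase output in an NIH/3T3-derived stable reporter clone stimulated with conditioned medium for 24hr.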

[3] = molecular target: Estrogen receptor beta (Homo sapiens) (UniProt Q92731); test: qHTS assay to identify small molecule antagonists of the estrogen receptor beta (ER-beta) signaling pathway (AID 1259378; active means well fitted inhibition curve with a large enough effect in the signal ratio in the repeat runs, not every such curve was filed as active; the % refers to the signal ratio)
Procedure, shortened: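 Antagonist mode: compounds added to beta-lactamase reporter HEK293T ER-beta-UAS cells stimulated with E2 (1nM final), 16 hr at 37C. LiveBLAzer B/G FRET substrate, 2 hours room temperature, fluorescence read-out.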

[4] = qHTS assay to identify small molecule agonists of the androgen receptor (AR) signaling pathway in the presence of an antagonist - cell viability counter screen (AID 1259379);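 further: MDA-kb2 human breast cancer cells carrying an MMTV luciferase reporter; series mostly up to about 92 µM; nearly all actives have a fitted effect of over 25% in size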
Procedure, shortened: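 Fluorescence from CellTiter-Fluor, added after 15 hr and read 1 hr later, gave cell viability. Cells were MDA-kb2 exposed to compounds (15 concentrations) in the presence of 3.0uM nilutamide at 37C, 0% CO2.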

[5] = qHTS assay to identify small molecule agonists of the estrogen receptor beta (ER-beta) signaling pathway - cell viability counter screen (AID 1259380); further: nearly all actives have a fitted effect of over 30% in size
Procedure, shortened: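 Same-well viability counter screen. Cells: ER-beta-UAS-bla HEK293T, plated 6 hr before compound, in 2% charcoal-stripped FBS. Compound exposure 16 hr, 37C; viability by CellTiter-Glo luminescence after 30 min at room temperature.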

[6] = qHTS assay to identify small molecule antagonists of the estrogen receptor beta (ER-beta) signaling pathway - cell viability counter screen (AID 1259382);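 further: HEK293T cells carrying ER-beta-UAS-bla reporter stimulated with estradiol; series mostly up to about 92 µM; nearly all actives have a fitted effect of over 55% in size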
Procedure, shortened: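 Following a 6 hr plating period, HEK293T cells carrying a UAS-driven beta-lactamase reporter under ER-beta control received compounds and 1nM E2 (final). After 16 hr at 37C and 2 hr substrate loading, CellTiter-Glo luminescence indicated viability.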

[7] = molecular target: Estrogen receptor (Homo sapiens) (UniProt P03372); test: qHTS assay to identify small molecule agonists of the estrogen receptor alpha (ER-alpha) signaling pathway in the presence of an antagonist (AID 1259383; calls by dose curve; further: top concentration of the series differs between compounds; nearly all actives have a fitted effect of over 15% in size)
Procedure, shortened: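 Cells are hormone-deprived for 5 days (charcoal-stripped FBS, no phenol red), plated for 24hr, spiked with 10.0nM ICI-182,780, then dosed at 15 concentrations. After 22hr at 37C, ONE-Glo luminescence reports ERE-luciferase activity.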

[8] = qHTS assay to identify small molecule agonists or antagonists of the thyroid stimulating hormone receptor (TSHR) signaling pathway - wild type cell line counter screen (AID 1259384; calls by dose curve)
Procedure, shortened: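 Counter screen in untransfected Hek293: compounds (15-point titration, triplicate) plus phosphodiesterase inhibitor Ro20-1724 added after 18 h plating; 30 min RT. Intracellular cAMP via competitive d2/cryptate immunoassay, 1 h incubation.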

[9] = molecular target: Thyrotropin receptor (Homo sapiens) (UniProt P16473); test: qHTS assay to identify small molecule antagonists of the thyroid stimulating hormone receptor (TSHR) signaling pathway (AID 1259385; calls by dose curve; further: nearly all actives have a fitted effect of over 20% in size)
Procedure, shortened: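 Antagonist mode: compound-treated TSHR-expressing HEK293 cells were stimulated with 1.5 ng/mL TSH (final) in presence of Ro20-1724 for 30 min at RT. HTRF cAMP detection after 1 h; each compound tested at 15 concentrations, triplicate.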

[10] = qHTS assay to identify small molecule agonists of the estrogen receptor alpha (ER-alpha) signaling pathway in the presence of an antagonist - cell viability counter screen (AID 1259386);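 further: series mostly up to about 92 µM; cells exposed to compounds for 22 h at 37 °C before the viability read; nearly all actives have a fitted effect of over 30% in size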
Procedure, shortened: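 Cells are starved of estrogens for 5 days in charcoal-stripped serum, seeded for 24hr and co-treated with ICI-182,780 (10.0nM final) and test compounds. After 22hr at 37C, viability is read as CellTiter-Fluor fluorescence.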

[11] = molecular target: Progesterone receptor (Homo sapiens) (UniProt P06401); test: qHTS assay to identify small molecule antagonists of the progesterone receptor (PR) signaling pathway (AID 1346795; active means well fitted inhibition curve with a large enough effect in the signal ratio in the repeat runs, not every such curve was filed as active; the % refers to the signal ratio)
Procedure, shortened: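 HEK293T PR-UAS-bla reporter cells in charcoal-stripped serum (2%) received compound after a 6 hr settling period, followed by R5020 agonist at 1 nM final; 16 hr incubation preceded the FRET substrate step and fluorescence measurement.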

[12] = qHTS assay to identify small molecule antagonists of the progesterone receptor (PR) signaling pathway - cell viability counter screen (AID 1346798); further: series mostly up to about 92 µM; nearly all actives have a fitted effect of over 50% in size
Procedure, shortened: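 Same-well multiplex: after 16 hr at 37C with compound and R5020 stimulation, HEK293T cells carrying a UAS-bla reporter received LiveBLAzer substrate (2 hr RT), then CellTiter-Glo (30 min RT) for luminescent viability.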

[13] = qHTS assay to identify small molecule antagonists of the TGF-beta/Smad signaling pathway - cell viability counter screen (AID 1346824); further: nearly all actives have a fitted effect of over 50% in size
Procedure, shortened: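 Cytotoxicity counter-screen run in the same wells as the beta-lactamase Smad reporter read: CellTiter-Glo luminescence after 30 min at room temperature. HEK 293T SBE-bla cells had 5 hr compound exposure at 37 C with TGF-beta1 (0.25 ng/mL stock).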

[14] = qHTS assay to identify small molecule agonists of the TGF-beta/Smad signaling pathway - cell viability counter screen (AID 1346829); further: top concentration of the series differs between compounds; nearly all actives have a fitted effect of over 45% in size
Procedure, shortened: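 Tox21 qHTS format: SBE-bla HEK 293T cells treated with DMSO-dissolved compounds for 5 hr; CellTiter-Glo luminescence after 30 min at room temperature.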

[15] = qHTS assay to identify small molecule agonists of the TGF-beta/Smad signaling pathway (AID 1346859; active means well fitted activation curve with a large enough effect in the signal ratio in the repeat runs, not every such curve was filed as active; the % refers to the signal ratio; further: series mostly up to about 77 µM)
Procedure, shortened: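 Smad-responsive beta-lactamase reporter cells (HEK 293T) received compounds from DMSO stocks after overnight attachment, were incubated 5 hr, then treated 2 hr with FRET substrate before dual-emission fluorescence measurement (405 nm excitation).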

[16] = molecular target: Thyrotropin-releasing hormone receptor (Homo sapiens) (UniProt P34981); test: qHTS assay to identify small molecule antagonists of the thyrotropin-releasing hormone receptor (TRHR) signaling pathway (AID 1346877; active means well fitted inhibition curve with a large enough effect in the repeat runs, not every such curve was filed as active; further: series mostly up to about 51 µM)
Procedure, shortened: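 Cells (TRHR-HEK293) are plated and kept 18 h at 37 °C/5% CO2. A calcium-sensitive dye is added for 2 h, compound follows for 5 min at room temperature, and TRH is then given at 1 nM final.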

[17] = molecular target: Androgen receptor (Homo sapiens) (UniProt P10275); test: qHTS assay to identify small molecule agonists of the androgen receptor (AR) signaling pathway in the presence of an antagonist (AID 1259381; calls by dose curve; further: nearly all actives have a fitted effect of over 15% in size)
Procedure, shortened: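 Cells are MDA-kb2 (human breast carcinoma, MMTV-luc, AR/GR responsive). Nilutamide is present at 3.0uM final throughout; compounds are added at 15 concentrations and incubated 16hr at 37C before ONE-Glo luminescence detection.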

[18] = molecular target: Progesterone receptor (Homo sapiens) (UniProt P06401); test: qHTS assay to identify small molecule agonists of the progesterone receptor (PR) signaling pathway (AID 1346784; calls by dose curve; further: nearly all actives have a fitted effect of over 30% in size)
Procedure, shortened: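 Agonist mode, quantitative HTS format in a HEK 293T line expressing a UAS-controlled beta-lactamase reporter; 16 hr compound exposure at 37C in 2% charcoal-stripped FBS, then LiveBLAzer B/G FRET fluorescence.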

[19] = qHTS assay to identify small molecule agonists of the progesterone receptor (PR) signaling pathway - cell viability counter screen (AID 1346799; calls by dose curve; further: nearly all actives have a fitted effect of over 45% in size)
Procedure, shortened: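 Counter screen for cytotoxicity: compound-treated PR-UAS-bla HEK293T cells (16 hr, 37C, 5% CO2) were assayed with CellTiter-Glo, luminescence measured after 30 min at room temperature.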

[20] = molecular target: Estrogen receptor beta (Homo sapiens) (UniProt Q92731); test: qHTS assay to identify small molecule agonists of the estrogen receptor beta (ER-beta) signaling pathway (AID 1259377; active means well fitted activation curve with a large enough effect in the signal ratio in the repeat runs, not every such curve was filed as active; the % refers to the signal ratio)
Procedure, shortened: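 A UAS-controlled beta-lactamase reporter in ER-beta-UAS-bla HEK293T cells reports receptor activation. Compounds act for 16 hr at 37C in 2% charcoal-stripped serum, and a FRET substrate is read by fluorescence after 2 hours.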
On the % scale 0 is the no-effect control and ±100 the full control effect.

Progesterone receptor (Homo sapiens), sequence (P06401 whole entry, looked up): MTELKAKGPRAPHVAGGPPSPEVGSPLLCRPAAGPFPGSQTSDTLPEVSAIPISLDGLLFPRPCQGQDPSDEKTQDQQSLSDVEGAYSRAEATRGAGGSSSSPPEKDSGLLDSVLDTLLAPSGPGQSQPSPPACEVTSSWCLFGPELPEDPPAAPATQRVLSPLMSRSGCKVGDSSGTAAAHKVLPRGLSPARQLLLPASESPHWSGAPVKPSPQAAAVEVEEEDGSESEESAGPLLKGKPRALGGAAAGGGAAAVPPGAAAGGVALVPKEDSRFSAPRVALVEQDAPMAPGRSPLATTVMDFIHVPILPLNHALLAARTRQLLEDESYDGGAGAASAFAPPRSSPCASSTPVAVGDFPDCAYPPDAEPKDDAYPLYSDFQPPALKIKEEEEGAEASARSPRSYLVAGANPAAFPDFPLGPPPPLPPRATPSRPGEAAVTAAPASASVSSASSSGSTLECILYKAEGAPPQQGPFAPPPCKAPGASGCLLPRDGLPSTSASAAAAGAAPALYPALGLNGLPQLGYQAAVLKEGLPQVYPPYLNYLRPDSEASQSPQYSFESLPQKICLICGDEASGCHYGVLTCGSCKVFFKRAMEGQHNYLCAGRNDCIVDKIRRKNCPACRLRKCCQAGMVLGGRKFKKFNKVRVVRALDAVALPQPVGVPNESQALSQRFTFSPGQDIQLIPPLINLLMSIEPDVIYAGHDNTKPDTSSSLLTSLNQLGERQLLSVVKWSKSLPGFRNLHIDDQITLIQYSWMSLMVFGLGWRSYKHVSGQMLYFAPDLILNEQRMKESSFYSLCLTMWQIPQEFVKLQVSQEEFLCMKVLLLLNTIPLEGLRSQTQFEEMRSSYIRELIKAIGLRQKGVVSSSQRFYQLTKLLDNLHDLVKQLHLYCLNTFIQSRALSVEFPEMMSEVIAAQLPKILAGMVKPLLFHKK
Thyrotropin receptor (Homo sapiens), sequence (P16473 whole entry, looked up): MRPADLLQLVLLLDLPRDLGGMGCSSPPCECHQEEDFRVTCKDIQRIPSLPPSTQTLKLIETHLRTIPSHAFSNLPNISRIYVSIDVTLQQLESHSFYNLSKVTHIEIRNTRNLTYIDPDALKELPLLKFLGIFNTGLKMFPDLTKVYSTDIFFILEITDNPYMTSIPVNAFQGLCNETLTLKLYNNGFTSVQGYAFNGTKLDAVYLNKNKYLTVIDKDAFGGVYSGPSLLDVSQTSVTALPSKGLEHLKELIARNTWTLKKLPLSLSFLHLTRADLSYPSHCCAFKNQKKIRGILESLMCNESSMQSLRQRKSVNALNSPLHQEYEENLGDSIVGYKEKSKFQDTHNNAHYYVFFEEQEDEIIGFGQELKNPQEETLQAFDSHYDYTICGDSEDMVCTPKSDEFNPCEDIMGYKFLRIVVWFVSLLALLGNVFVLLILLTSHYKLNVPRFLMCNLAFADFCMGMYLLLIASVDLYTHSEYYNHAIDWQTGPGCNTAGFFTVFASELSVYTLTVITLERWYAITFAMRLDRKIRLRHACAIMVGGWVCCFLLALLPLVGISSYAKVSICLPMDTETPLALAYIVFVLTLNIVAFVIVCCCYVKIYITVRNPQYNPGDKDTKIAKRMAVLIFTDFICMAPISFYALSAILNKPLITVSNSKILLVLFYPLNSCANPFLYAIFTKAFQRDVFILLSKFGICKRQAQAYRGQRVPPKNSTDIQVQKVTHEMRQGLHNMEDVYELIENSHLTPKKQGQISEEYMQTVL
Estrogen receptor beta (Homo sapiens), sequence (Q92731 whole entry, looked up): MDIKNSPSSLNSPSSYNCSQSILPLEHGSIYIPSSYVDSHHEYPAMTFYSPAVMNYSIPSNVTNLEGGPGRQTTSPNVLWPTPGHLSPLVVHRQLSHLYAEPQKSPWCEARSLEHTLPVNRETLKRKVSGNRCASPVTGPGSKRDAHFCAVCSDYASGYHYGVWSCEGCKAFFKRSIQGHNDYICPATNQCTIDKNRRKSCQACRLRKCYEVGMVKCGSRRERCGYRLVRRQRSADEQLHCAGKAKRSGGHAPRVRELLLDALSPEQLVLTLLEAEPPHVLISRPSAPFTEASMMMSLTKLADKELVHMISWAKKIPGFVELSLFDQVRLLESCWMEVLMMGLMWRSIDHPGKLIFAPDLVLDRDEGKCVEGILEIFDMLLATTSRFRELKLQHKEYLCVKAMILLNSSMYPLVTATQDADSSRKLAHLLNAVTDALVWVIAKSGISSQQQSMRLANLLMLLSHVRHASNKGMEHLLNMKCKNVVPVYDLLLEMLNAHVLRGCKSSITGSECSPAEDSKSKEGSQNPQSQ
Thyrotropin-releasing hormone receptor (Homo sapiens), sequence (P34981 whole entry, looked up): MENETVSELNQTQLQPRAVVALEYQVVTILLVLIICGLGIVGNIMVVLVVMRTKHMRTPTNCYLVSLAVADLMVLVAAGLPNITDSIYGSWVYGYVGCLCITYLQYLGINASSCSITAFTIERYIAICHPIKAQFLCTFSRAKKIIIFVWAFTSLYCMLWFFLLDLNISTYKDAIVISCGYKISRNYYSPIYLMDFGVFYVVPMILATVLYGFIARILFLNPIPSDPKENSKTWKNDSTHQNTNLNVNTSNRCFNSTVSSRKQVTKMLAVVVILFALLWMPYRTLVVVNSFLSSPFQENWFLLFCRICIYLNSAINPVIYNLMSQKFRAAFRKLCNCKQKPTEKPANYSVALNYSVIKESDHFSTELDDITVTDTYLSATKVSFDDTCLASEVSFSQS
Estrogen receptor (Homo sapiens), sequence (P03372 whole entry, looked up): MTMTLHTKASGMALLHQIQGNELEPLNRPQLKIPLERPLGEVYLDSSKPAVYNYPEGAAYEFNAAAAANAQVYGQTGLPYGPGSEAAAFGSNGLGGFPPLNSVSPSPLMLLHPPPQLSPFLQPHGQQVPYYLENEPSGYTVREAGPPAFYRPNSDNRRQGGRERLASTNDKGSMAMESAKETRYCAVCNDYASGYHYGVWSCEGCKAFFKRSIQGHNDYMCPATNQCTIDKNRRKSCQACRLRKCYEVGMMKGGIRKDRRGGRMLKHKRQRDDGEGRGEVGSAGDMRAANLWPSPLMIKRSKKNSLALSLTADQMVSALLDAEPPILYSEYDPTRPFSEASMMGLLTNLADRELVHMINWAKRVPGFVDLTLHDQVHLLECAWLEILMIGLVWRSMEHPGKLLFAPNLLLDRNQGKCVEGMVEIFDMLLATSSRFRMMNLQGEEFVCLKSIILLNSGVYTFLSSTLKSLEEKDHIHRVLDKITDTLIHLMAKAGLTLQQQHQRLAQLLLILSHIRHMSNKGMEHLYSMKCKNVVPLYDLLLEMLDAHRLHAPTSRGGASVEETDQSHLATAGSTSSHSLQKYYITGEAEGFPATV
Androgen receptor (Homo sapiens), sequence (P10275 whole entry, looked up): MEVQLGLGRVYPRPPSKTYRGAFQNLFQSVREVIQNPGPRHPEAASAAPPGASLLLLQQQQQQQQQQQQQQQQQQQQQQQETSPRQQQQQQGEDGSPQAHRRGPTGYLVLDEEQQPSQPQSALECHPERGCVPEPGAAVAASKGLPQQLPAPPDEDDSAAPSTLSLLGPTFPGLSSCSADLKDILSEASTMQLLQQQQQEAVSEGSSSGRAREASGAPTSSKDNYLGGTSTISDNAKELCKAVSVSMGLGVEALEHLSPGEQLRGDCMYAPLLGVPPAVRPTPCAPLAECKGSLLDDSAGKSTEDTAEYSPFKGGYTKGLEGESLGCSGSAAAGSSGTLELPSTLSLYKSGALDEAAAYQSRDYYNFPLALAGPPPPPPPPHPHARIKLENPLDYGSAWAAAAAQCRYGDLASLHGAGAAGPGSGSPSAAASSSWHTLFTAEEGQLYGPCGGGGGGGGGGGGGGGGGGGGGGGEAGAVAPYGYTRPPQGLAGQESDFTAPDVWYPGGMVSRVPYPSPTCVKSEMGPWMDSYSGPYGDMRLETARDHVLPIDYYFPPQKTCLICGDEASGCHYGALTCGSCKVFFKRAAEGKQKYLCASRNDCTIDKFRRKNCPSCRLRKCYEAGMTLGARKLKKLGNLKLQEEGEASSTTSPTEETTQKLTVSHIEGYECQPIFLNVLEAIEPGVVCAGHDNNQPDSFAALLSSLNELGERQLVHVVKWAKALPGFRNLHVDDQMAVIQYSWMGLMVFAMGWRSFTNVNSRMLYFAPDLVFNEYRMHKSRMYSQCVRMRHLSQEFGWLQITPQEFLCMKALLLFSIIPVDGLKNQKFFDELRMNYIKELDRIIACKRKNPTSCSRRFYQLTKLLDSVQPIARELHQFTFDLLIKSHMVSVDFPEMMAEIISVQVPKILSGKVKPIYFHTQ

O=C(O)c1cccc(C(=O)O)n1
inactive: Potency [1] | Potency [2] | Potency [3] | Potency [4] | Potency [5] | Potency [6] | Potency [7] | outcome [8] | Potency [9] | outcome [10] | Potency [11] | Potency [12] | outcome [13] | outcome [14] | outcome [15] | outcome [16]

NC(N)=NS(=O)(=O)c1ccc(N)cc1
inactive: Potency [1] | Potency [2] | Potency [3] | Potency [4] | Potency [5] | Potency [17] | Potency [6] | Potency [7] | outcome [8] | Potency [9] | outcome [10] | Potency [18] | Potency [11] | Potency [12] | outcome [13] | outcome [14] | outcome [15]

CC(C)COC(=O)C(C)C
inactive: Potency [1] | Potency [2] | Potency [3] | Potency [4] | Potency [5] | Potency [6] | Potency [7] | Potency [9] | outcome [10] | Potency [12] | outcome [13] | outcome [15] | outcome [16]

Cc1cc(C)c(NC(=O)CN(CC(=O)O)CC(=O)O)c(C)c1Br
inactive: Potency [1] | Potency [2] | Potency [3] | Potency [4] | Potency [5] | Potency [6] | outcome [10] | Potency [11] | Potency [12] | Potency [19] | outcome [13] | outcome [14] | outcome [15]

FC(F)(F)C(F)(F)C(F)(F)C(F)(F)C(F)(F)C(F)(F)C(F)(F)C(F)(F)C(F)(F)C(F)(F)F
inactive: activity change [1] -0.701% [at 8.39 µM, active compounds read high] | activity change, negative = inhibition [2] -15.5% [at 8.39 µM] | activity, negative = inhibition [3] 3.92% [at 8.39 µM] | activity change, negative = cytotoxicity [4] 1.46% [at 8.39 µM] | activity change, negative = cytotoxicity [5] -0.929% [at 8.39 µM] | activity change, negative = cytotoxicity [6] -4.55% [at 8.39 µM] | activity change, negative = inhibition [9] -3.91% [at 8.39 µM] | activity change, negative = cytotoxicity [10] 4.74% [at 8.39 µM] | activation [18] 2.84% [at 8.39 µM] | activity change, negative = inhibition [11] 0.137% [at 8.39 µM] | activity change, negative = cytotoxicity [12] 3.97% [at 8.39 µM] | activity change, negative = cytotoxicity [19] 0% [at 8.39 µM] | viability change, negative = cytotoxic [13] -11.6% [at 6.97 µM] | activity change, negative = cytotoxicity [14] 13.6% [at 6.97 µM] | activation [15] 2.81% [at 6.97 µM] | activity, negative = inhibition [16] 0.552% [at 4.65 µM]

NCC[C@H](O)C(=O)N[C@@H]1C[C@H](N)[C@@H](O[C@H]2O[C@H](CN)[C@@H](O)[C@H](O)[C@H]2O)[C@H](O)[C@H]1O[C@H]1O[C@H](CO)[C@@H](O)[C@H](N)[C@H]1O
inactive: activity change [1] 0.203% [at 0.349 µM, active compounds read high] | activity change, negative = inhibition [2] 22.5% [at 0.349 µM] | activity, negative = inhibition [3] -5.02% [at 0.349 µM] | activity change, negative = cytotoxicity [4] 1.61% [at 0.35 µM] | activity change, negative = cytotoxicity [5] 1.09% [at 0.349 µM] | activation [17] 0.148% [at 0.349 µM] | activity change, negative = cytotoxicity [6] 1.11% [at 0.349 µM] | activation [7] 1.1% [at 0.349 µM] | cAMP activity change [8] -0.997% [at 0.349 µM] | activity change, negative = inhibition [9] 0.0742% [at 0.349 µM] | activity change, negative = cytotoxicity [10] 0.765% [at 0.349 µM] | activity change, negative = inhibition [11] 2.43% [at 0.348 µM] | activity change, negative = cytotoxicity [12] 0.454% [at 0.348 µM] | activity change, negative = cytotoxicity [19] 8.45% [at 0.349 µM] | activity change, negative = cytotoxicity [14] -7.72% [at 0.29 µM] | activation [15] 5.03% [at 0.29 µM] | activity, negative = inhibition [16] 2.62% [at 0.194 µM]

CCC(=O)/C=C/c1ccc(OC)cc1
inactive: Potency [1] | Potency [2] | outcome [20] | Potency [4] | Potency [5] | Potency [6] | Potency [7] | outcome [10] | Potency [18] | Potency [12] | outcome [13] | outcome [15] | outcome [16]

Source: PubChem BioAssay (Tox21)
